Measured values taken from PubChem BioAssay AID1159580 (chemical genetic matrix, 2015).
Values joined by “and” are separate entries in the source; they are usually repeats but may differ in a detail not shown here. Equal entries are not always repeated. Out of some 5,500 compounds screened, about 2,000 (36%) were called active. About 18% were inconclusive and are not listed. Cut-off read from the data, not from the text of the source: active = normalized growth mostly below about 0.91 (no sharp cut-off); inconclusive = no clear call, values can overlap the other calls; inactive = mostly above about 0.92. The list shows a part of the results.

Assay: chemical genetic growth profiling, strain panel (AID 1159580);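 note: tested at 20 µM; growth read once vehicle control cultures reached saturation at 30 °C; 1 = growth at the plate median or of vehicle wells; lower values mean less growth of the strain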
Conditions: S. cerevisiae deletion strains, growth OD

Measured: normalized growth

CC(=O)OCC(=O)[C@@]12OC3(CCCC3)O[C@@H]1CC1C3CCC4=CC(=O)C=C[C@]4(C)[C@@]3(F)[C@@H](O)C[C@@]12C (stereo partly specified)
inactive: locus YAL013W, strain DEP1, stronger effect = lower value 1.02 | locus YAL021C, strain ccr4, stronger effect = lower value 1.01 | locus YAL026C, strain drs2, stronger effect = lower value 1.02 | locus YAL030W, strain snc1, stronger effect = lower value 1.02 | locus YBL061C, strain skt5, stronger effect = lower value 1.03 | locus YBR009C, strain hhf1, stronger effect = lower value 1.01 | locus YBR021W, strain FUR4, stronger effect = lower value 1.02 | locus YBR023C, strain chs3, stronger effect = lower value 1.01 | locus YBR171W, strain sec66, stronger effect = lower value 1.02 | locus YBR229C, strain ROT2, stronger effect = lower value 1.02 | locus YBR231C, strain swc5, stronger effect = lower value 1.02 | locus YBR279W, strain paf1, stronger effect = lower value 1.01 | locus YCL011C, strain gbp2, stronger effect = lower value 1.02 | locus YCL016C, strain dcc1, stronger effect = lower value 1.01 | locus YCL029C, strain bik1, stronger effect = lower value 0.985 | locus YCL069W, strain vba3, stronger effect = lower value 1.02 | locus YCR088W, strain abp1, stronger effect = lower value 1.02 | locus YDL005C, strain med2, stronger effect = lower value 1.02 | locus YDL035C, strain GPR1, stronger effect = lower value 1.01 | locus YDL040C, strain nat1, stronger effect = lower value 1.02 | locus YDL074C, strain BRE1, stronger effect = lower value 0.972 | locus YDL101C, strain DUN1, stronger effect = lower value 1.01 | locus YDL134C, strain PPH21, stronger effect = lower value 1.01 | locus YDL185W, strain tfp1, stronger effect = lower value 1 | locus YDL192W, strain arf1, stronger effect = lower value 1 | locus YDR001C, strain nth1, stronger effect = lower value 1.02 | locus YDR069C, strain doa4, stronger effect = lower value 1.01 | locus YDR101C, strain arx1, stronger effect = lower value 0.984 | locus YDR137W, strain rgp1, stronger effect = lower value 1.02 | locus YDR150W, strain NUM1, stronger effect = lower value 1.02 | locus YDR159W, strain sac3, stronger effect = lower value 1.02 | locus YDR162C, strain NBP2, stronger effect = lower value 1.02 | locus YDR195W, strain ref2 1.03 | locus YDR297W, strain sur2, stronger effect = lower value 1.02 | locus YDR318W, strain mcm21, stronger effect = lower value 1 | locus YDR334W, strain swr1, stronger effect = lower value 1.02 | locus YDR335W, strain msn5, stronger effect = lower value 1.01 | locus YDR388W, stronger effect = lower value 1 | locus YDR392W, strain spt3, stronger effect = lower value 1.03 | locus YDR502C, strain sam2, stronger effect = lower value 1.02 | locus YEL003W, strain gim4, stronger effect = lower value 1.02 | locus YEL037C, strain rad23, stronger effect = lower value 1.02 | locus YEL061C, strain CIN8 (second series), stronger effect = lower value 1.03 | locus YEL061C, strain CIN8, stronger effect = lower value 1.01 | locus YER015W, strain faa2, stronger effect = lower value 1.01 | locus YER016W, strain bim1, stronger effect = lower value 1.03 | locus YER110C, stronger effect = lower value 1 | locus YER111C, strain swi4, stronger effect = lower value 1.02 | locus YER155C, strain BEM2 (second series), stronger effect = lower value 1.08 | locus YER155C, strain BEM2, stronger effect = lower value 1.02 | locus YER167W, strain BCK2, stronger effect = lower value 1.02 | locus YFR010W, strain ubp6, stronger effect = lower value 1.02 | locus YGL078C, strain dbp3, stronger effect = lower value 0.987 | locus YGL086W, strain mad1, stronger effect = lower value 1 | locus YGL167C, strain pmr1, stronger effect = lower value 1.03 | locus YGL173C, strain kem1, stronger effect = lower value 1.02 | locus YGL227W, strain vid30, stronger effect = lower value 1.02 | locus YGL240W, strain doc1, stronger effect = lower value 1.03 | locus YGL248W, strain PDE1, stronger effect = lower value 1.01 | locus YGL253W, strain hxk2, stronger effect = lower value 0.963 | locus YGR078C, strain PAC10, stronger effect = lower value 1.01 | locus YGR135W, strain pre9, stronger effect = lower value 0.989 | locus YGR229C, strain SMI1, stronger effect = lower value 1.03 | locus YGR252W, strain gcn5, stronger effect = lower value 1.04 | locus YHR013C, strain ard1, stronger effect = lower value 1.03 | locus YHR027C, strain rpn1, stronger effect = lower value 1.02 | locus YHR030C, strain SLT2, stronger effect = lower value 1.01 and 0.976 | locus YHR079C, strain IRE1 (second series), stronger effect = lower value 0.986 | locus YHR079C, strain IRE1, stronger effect = lower value 0.978 | locus YHR094C, strain hxt1, stronger effect = lower value 0.991 | locus YHR129C, strain ARP1, stronger effect = lower value 1.01 | locus YHR142W, strain chs7, stronger effect = lower value 1 | locus YHR200W, strain rpn10, stronger effect = lower value 0.994 | locus YIL066C, strain RNR3, stronger effect = lower value 1.01 | locus YIL073C, strain SPO22, stronger effect = lower value 0.966 | locus YIL125W, strain kgd1, stronger effect = lower value 1.01 | locus YIR030C, strain dcg1, stronger effect = lower value 0.992 | locus YJL092W, strain hpr5, stronger effect = lower value 1.02 | locus YJL095W, strain BCK1 (second series), stronger effect = lower value 1.02 | locus YJL095W, strain BCK1, stronger effect = lower value 1.01 and 0.989 | locus YJL115W, strain asf1, stronger effect = lower value 1.03 | locus YJL129C, strain trk1, stronger effect = lower value 1.01 | locus YJL134W, strain LCB3, stronger effect = lower value 1.01 | locus YJL154C, strain vps35, stronger effect = lower value 1.02 | locus YJL164C, strain tpk1, stronger effect = lower value 1 | locus YJL166W, strain qcr8, stronger effect = lower value 1.02 | locus YJL168C, strain set2, stronger effect = lower value 1 | locus YJL187C, strain SWE1 (second series), stronger effect = lower value 1.01 | locus YJL187C, strain SWE1, stronger effect = lower value 1.03 | locus YJR043C, strain POL32, stronger effect = lower value 0.988 | locus YJR066W, strain TOR1, stronger effect = lower value 0.968
